For 40 compounds, inhibition results are on record in ChEMBL document CHEMBL3433997, “St. Jude Leishmania screening dataset” (2016).

The target in this test is Hexose transporter 1 (Plasmodium falciparum) (UniProt O97467). Description: ST_JUDE_LEISH: Cytotoxicity at 2uM final concentration against transgenic Leishmania Mexicana promastigotes LmPfHT that are glucose transport deficient and complemented with the Plasmodium falciparum hexose transporter. Activity is measured by DNA content using SYBR green in vitro. The format is functional.
As usually defined, the inhibition is the relative decrease from the control value, in per cent. In the case of `CCCCCC1c2[nH]c3ccccc3c2CCN1C(=O)OCc1ccccc1` (stereo not given), the inhibition turned out to be 6.98%.

Turning to `O=C(NCc1cccc(Br)c1)c1ccc(CNC2CCN(Cc3ccccc3)CC2)cc1`, the inhibition is 1.61%. As for `Cc1cccc2nc(-c3cccc(-c4ccc(CNCc5cccc(N)c5)cc4)c3)[nH]c12`, the inhibition is -1.49%. For the compound `O=C(CCNc1ccnc(NCCc2ccccc2)n1)Nc1ccccc1`, the inhibition was determined as 3.7%. For `OC1CCCN(Cc2ccc(-c3cccc(-c4nc5ccccc5[nH]4)c3)cc2)C1` (stereo not given) the value was 1.57%; for `O=C(NC1CCN(Cc2cccc(C(F)(F)F)c2)CC1)c1ccc(-c2cccc(C(F)(F)F)c2)s1`, 3.03%. For `Cc1[nH]c(C)c(-c2ccc(-c3cccc(OC(F)(F)F)c3)nc2)c(=O)c1Cl` the value was 0.86%; for `O=C(Nc1ccnc(-c2cccnc2)n1)c1cc(C(F)(F)F)cc(C(F)(F)F)c1`, 0.27%; for `O=C(/C=C/c1ccc(Cl)c(Cl)c1)NCCCCCCN1CCN(C(=O)Nc2ccc(Cl)c(C(F)(F)F)c2)CC1`, 4.06%. `COc1ccc2ncc(F)c(CCN3CCC(NCc4cc(Br)c5c(c4)OCCO5)CC3)c2n1`: the inhibition came to 31.4%.

Turning to `CCN(c1ccccc1)S(=O)(=O)c1ccc(OC)c(NC(=O)c2cccc(C(F)(F)F)c2)c1`, the inhibition stood at 7.45%.

As for `C[C@@H](N)C#Cc1cc2c(Nc3ccc(OCc4cccc(F)c4)c(Cl)c3)ncnc2s1`, the inhibition is 4.76%. With `CC(C)Sc1ccc(Cl)cc1CON1C(=N)N=C(N)NC1(C)C` the figure was 2.18%; with `CN(C)c1ccc(C=Cc2nc(=O)c3ccccc3o2)cc1`, 3.22%. For `Cc1ccc(Cn2ncc(N3CCNCC3)c(Cl)c2=O)cc1NC(=O)Nc1ccc(-c2ccccc2)cc1`, the inhibition is 2.78%. For `CC(C)(C)CC(C)(C)c1ccc(O)c(CNC2CCCCC2)c1` the value was 2.09%; for `COc1ccc(Nc2nccc(N3CCC(NC(=O)C(C)c4ccc(Cl)cc4)C3)n2)cc1` (stereo not given), 0.96%; for `CN(C)CCCOc1ccc(CCNCc2cccc(Oc3ccc(Cl)cc3)c2)cc1`, 16.4%.

For the compound `N#Cc1ccc(-c2nc3c(N4CCCC4)cccc3n2CCNCc2ccccc2)cc1`, the inhibition is 11%.

For `O=C(NC1CC1)c1ccc(N2CCCC(COc3ccccc3F)C2)nc1` (stereo not given), the inhibition turned out to be 1.75%.

`Cc1cc(C2NC(=O)c3ccccc3N2)c(C)n1-c1ccc2c(c1)OCO2` (stereo not given): the inhibition was determined as 3.59%. As to `O=S(=O)(c1ccc(NC(S)=NN=Cc2ccccn2)cc1)N1CCCCC1`, the inhibition came to 6.75%.

With `CCOC(=O)c1cc(C(=O)NCCCCN2CCC(c3cn(C)c4ccccc34)CC2)ccc1-c1ccc(C(F)(F)F)cc1`, the inhibition came to 2.2%. Take `CCNc1cc(C(=O)N[C@@H](Cc2ccccc2)[C@H](O)CNC2(C)CCCCC2)cc(N2CCCCS2(=O)=O)c1`: the inhibition is -0.16%. `O=C(Nc1ccc(Br)cc1)N(CCN1CCOCC1)CC(O)COCc1ccc(F)cc1` (stereo not given): the inhibition came to 1%. With `CCC[C@@H]([C@@H](CC(C)C)C(=O)N[C@@H](CCCNc1nccc(C(F)(F)F)n1)C(=O)Nc1nccs1)N(O)C=O` the figure was 4.8%.

Regarding `CCOC(=O)C1=C(C)NC(Cn2ccnc2)=C(C(=O)OCC)C1c1ccc(C(C)(C)C)cc1` (stereo not given), the inhibition was found to be 2.73%. With `c1cc(CNCC2CCN(CC3CCCCC3)CC2)cc(-n2ccnc2)c1` the figure was -0.61%; with `CN(C)CCOc1ccc(NC(=O)NC(C)(C)c2nc(-c3ccc(Cl)c(O)c3)c(-c3ccncc3)[nH]2)cc1`, -2.62%; with `CC(Cc1ccc(NC(=O)c2ccc(NCCc3ccccc3)cc2)cc1)NCCc1cccc(Cl)c1` (stereo not given), -0.81%. For `CSc1nnc2n(Cc3ccccc3)c(=O)c3c(n12)-c1ccccc1CC31CCCCC1` the value was 0.86%; for `O=C(Nc1ccc(Cl)c(Cl)c1)Nc1ccccc1N1CCNCC1`, 0.2%; for `CCCN1CCN(Cc2ccc(C(=O)Nc3ccc(Cl)cc3)cc2)CC1`, 4.24%. For `OC(c1ccc2ccccc2c1)C1CN(CCc2ccccc2)CCC1(O)c1ccccc1` (stereo not given) the value was -3.49%.

Turning to `O=S(=O)(NC1CCN(c2ccnc3cc(Cl)ccc23)C1)c1cccs1` (stereo not given), the inhibition was -0.12%. With `CN1CCCN(Cc2cccc(-c3cccc(NC(=O)c4ccc(C#N)cc4)c3)c2)CC1` the figure was 7.28%. Consider `COC(=O)[C@@H](NC(=O)[C@@H](Nc1ccc(C#N)c2ccccc12)C(C)(C)C)c1ccc(O)cc1`, for which the inhibition worked out at 1.12%. With `c1ccc(Oc2ccc(Nc3ccnc4cc(-c5csc(CNCCN6CCOCC6)n5)ccc34)cc2)cc1`, the inhibition is 1.23%. On to `COc1ccc(-n2c(=O)c3c(n4c(SC(C)C)nnc24)-c2ccccc2CC32CCCCC2)cc1`, for which the inhibition was 1.21%. With `CCCC(C)Nc1nc(C)cc(N[C@@H](CC(C)C)C(=O)NC2CCCC2)n1` (stereo not given in full) the figure was 4.34%.
